# How the values were obtained:
# Test in all cases: PBM binding z-score (relative to random genomic background probes); higher = stronger binding; sequences stand for … in GC…GCGATTGACAGCGTAGAATGAAGG
# [1] = tested on: FXR:RXRa (NR concentration 270 nM, RXRa partner concentration 90 nM)
# How it was run: (§1)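 Binding buffer was PBS pH 7.4 with 2% milk, 0.02% Triton X-100, 1 mM DTT, 0.2 mg/mL BSA and 0.4 mg/ml salmon testes DNA. In it, ligand-free nuclear receptor dimers were incubated 1 h on custom Agilent 4×180K protein-binding microarrays carrying double-stranded probes. Antibodies against each partner (one per run) detected binding, and z-scores were calculated against random background probes after regression normalization of scanned fluorescence.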
# [2] = tested on: LXRa:RXRa (NR concentration 270 nM, RXRa partner concentration 90 nM)
# How it was run: as §1
# [3] = tested on: LXRa homodimer (NR concentration 270 nM)
# How it was run: as §1
# [4] = tested on: LXRb:RXRa (NR concentration 270 nM, RXRa partner concentration 90 nM)
# How it was run: as §1
# [5] = tested on: LXRb homodimer (NR concentration 270 nM)
# How it was run: as §1
# [6] = tested on: PPARa:RXRa (NR concentration 270 nM, RXRa partner concentration 90 nM)
# How it was run: as §1
# [7] = tested on: PPARg:RXRa (NR concentration 180 nM, RXRa partner concentration 90 nM)
# How it was run: as §1
# [8] = tested on: PPARg:RXRa 270nM:90nM, anti-RXR (NR concentration 270 nM, RXRa partner concentration 90 nM)
# How it was run: as §1
# [9] = tested on: PPARg:RXRa 30nM:10nM, anti-RXR (NR concentration 30 nM, RXRa partner concentration 10 nM)
# How it was run: as §1
# [10] = tested on: PPARg:RXRa 90nM:30nM, anti-RXR (NR concentration 90 nM, RXRa partner concentration 30 nM)
# How it was run: as §1
# [11] = tested on: PPARg:RXRa DBDmut IVT, anti-RXR (DBD mutation: RXRa K156A/R161A, NR concentration 270 nM, RXRa partner concentration 90 nM)
# How it was run: as §1
# [12] = tested on: PPARg:RXRa IVT, anti-PPARg (NR concentration 270 nM, RXRa partner concentration 90 nM)
# How it was run: as §1
# [13] = tested on: PPARg DBDmut:RXRa IVT, anti-PPARg (DBD mutation: PPARg1 K132A/R137A, NR concentration 270 nM, RXRa partner concentration 90 nM)
# How it was run: as §1
# [14] = tested on: PPARg DBDmut IVT, anti-PPARg (DBD mutation: PPARg1 K132A/R137A, NR concentration 270 nM)
# How it was run: as §1
# [15] = tested on: PPARg homodimer (NR concentration 180 nM)
# How it was run: as §1
# [16] = tested on: PXR:RXRa (NR concentration 270 nM, RXRa partner concentration 90 nM)
# How it was run: as §1
# [17] = tested on: PXR homodimer (NR concentration 270 nM)
# How it was run: as §1
# [18] = tested on: RARa:RXR (NR concentration 270 nM, RXRa partner concentration 90 nM)
# How it was run: as §1
# [19] = tested on: RARa homodimer (NR concentration 270 nM)
# How it was run: as §1
# [20] = tested on: RARb:RXRa (NR concentration 270 nM, RXRa partner concentration 90 nM)
# How it was run: as §1
Sequence,PBM binding z-score [1],PBM binding z-score [2],PBM binding z-score [3],PBM binding z-score [4],PBM binding z-score [5],PBM binding z-score [6],PBM binding z-score [7],PBM binding z-score [8],PBM binding z-score [9],PBM binding z-score [10],PBM binding z-score [11],PBM binding z-score [12],PBM binding z-score [13],PBM binding z-score [14],PBM binding z-score [15],PBM binding z-score [16],PBM binding z-score [17],PBM binding z-score [18],PBM binding z-score [19],PBM binding z-score [20]
ACTAACAGGCCAAGTTTGGGTCACTCAAACAAAG,0.517,0.251,-0.258,0.977,0.105,1.45,0.241,0.254,-0.0822,0.083,0.131,0.999,-0.122,0.374,0.38,0.912,-0.269,1.75,-0.388,2.11
CCTTACGGGTCATTCCAGGTTATAGCATCGGAGT,6.28,7.32,2.01,4.7,0.548,4.94,3.32,4.21,1.14,2.4,2.86,3.39,0.145,-0.0638,1.34,5.52,0.529,3.91,0.74,3.51
AGAACGAGGGCAATGAGTTGTTAGCACGGGTGGC,0.161,0.00811,-0.446,-0.26,-1.01,1.23,1.18,0.817,0.096,0.514,3.51,2.66,0.326,-0.308,-0.355,0.859,1.26,0.0367,-0.253,2.13
CGAACTAGGTAATCCAGGACAGTGAATACATTGA,-0.0818,-0.39,-0.012,-0.349,-0.454,1.23,1.56,0.982,0.536,0.507,5.67,4.69,0.81,0.796,0.0161,-0.34,-0.311,-0.156,0.04,0.0507
CCGTCTGGGGCAAGGTTACCATAACGCACAGCCA,0.304,0.595,-0.295,0.486,-1.06,1.47,1.66,2.36,0.376,1.93,1.75,2.43,-0.591,-1.54,0.46,0.036,-0.461,0.632,0.0974,1.72
TTACCAAGGTGCAGGTCGTTGATCCCTCTGTAGA,0.967,1.17,0.154,0.819,-0.626,0.827,-0.238,0.806,0.416,0.733,-0.00827,0.492,-0.281,-1.32,-0.014,0.4,0.135,0.7,-0.516,0.624
TCTAGTTGGTCACCGAGGTCACACACGACGGGTA,3.85,3.58,2.2,3.85,1.18,4.41,3.75,4,3.5,3.89,2.51,4.29,1.31,2.33,3.73,5.31,2.5,5.61,1.78,3.92
CAAACTAGGGCAAGAGGTCAAAGTCCGCTTCCCG,5.03,5.04,4.65,4.67,0.677,5.74,8.05,6.92,5.45,6.96,6.91,7.47,1.69,0.0985,3,5.35,1.49,5.98,1.61,4.51
CCTCGGACGACAGAAGGTCAGAGCTGTCCGCTTT,1.1,1.53,0.0414,1.18,-0.358,1.83,-0.153,-0.0801,-1.06,-0.472,-0.0338,-0.307,-1.28,-2.04,1.12,1.35,-0.144,2.01,-0.163,2.67
CCGACTGGCGCAAGGTTACCATAACGCACAGCCA,0.175,0.561,-0.255,0.645,-0.776,0.766,0.701,-0.0732,-0.409,-0.61,0.00884,-0.432,-1.08,-0.725,0.0939,0.262,-0.271,0.604,-0.0192,0.871
CGAACTAGGTCATCCAGCACAGTGAATACATTGA,4.05,2.64,0.684,2.07,0.124,4.78,7.47,6.28,3.93,5.81,8.26,8.11,2.99,2.39,1.64,1.47,0.241,2.25,0.526,3.71
AGACTGAGGTTACCAAAGATCAGGGAAACGCTTG,1.67,5.98,-0.277,3,-0.462,2.79,1.29,1.54,0.351,1.05,0.451,1.01,-0.133,-0.273,0.133,1.42,-0.0396,1.82,-0.111,2.08
ATATGTAGGTTACATCCGGGTCAATCAGGCTATG,2.56,4.37,1.05,2.91,0.748,4.39,5.98,5.29,2.62,4.47,6.83,7.41,2.24,2,1.63,2.93,0.984,3.51,0.955,2.32
CGAACTAGGTCAGAACAGCACAGTGAAGGATGAT,0.904,0.613,-0.229,0.425,-0.2,3.25,5.34,4.59,1.73,3.54,7.06,7,0.891,0.278,0.531,0.247,-0.0288,0.419,0.0797,2.92
ACTAGCAGGCCAAGGGTCGCTCAAGATTAGTCCG,-0.247,0.0805,-0.567,0.0881,-0.965,2.36,4.99,6.2,3.7,5.95,0.554,1.95,-0.249,-1.1,0.333,0.247,-0.683,0.951,-0.617,1.35
ATTACAGGGTCACTAGGCCAGAGTAGGTACGAAT,6.12,4.57,0.484,3.59,1.62,5.94,8.17,6.86,3.45,5.84,3.81,5.92,2.92,2.81,2.63,3.43,0.344,4.32,1.19,4.46
CGTCCAAGGTCAGCAGGTAAGTGAAAGCGACGTG,5.48,3.22,-0.131,2.36,-0.25,4.3,3,3.31,0.585,2.28,2.46,2.83,0.325,-0.0804,2.47,2.54,-0.0164,3.47,1.22,5
CCTTACGGGTCACTGACAAGTTATAGCATTTGGA,5.46,3.31,0.0997,3.2,0.134,4.9,4.26,4.4,1.41,3.45,3.61,3.76,0.661,0.743,2.03,2.77,-0.0294,3.98,1.19,3.81
TAGCCTAGGTCAGATCGGGCCAATATACGCTATA,1.51,1.46,0.0992,1.22,0.0531,1.79,0.875,0.613,-0.00847,0.383,0.525,1.37,-0.296,-0.715,0.782,2.21,-0.489,1.9,-0.0136,2.94
AGATGTAGGTTATCGGGTCATTCAGTTTGCGCAT,3.31,3.21,1.64,3.01,0.639,4.89,6.25,5.84,3.56,5.27,7.36,7.13,2.95,1.82,2.53,4.02,7.55,4.01,1.35,2.73
CCTACTGGGTCAAAAAGGTCATTGATGCCGATAA,5.59,5.57,4.15,5.29,1.01,5.73,7,6.52,4.03,5.73,5.6,6.85,0.701,-0.419,4.23,6.02,9.56,6.15,2.31,4.66
CGCCCAAGGTCATAGGAGGTCAGTGAAGACAGAT,7.29,7.31,4.78,6.09,0.731,5.8,5.24,5.41,2.05,4.11,2.88,4.26,-0.0879,-0.0436,3.59,6.51,3.76,5.06,1.63,5.45
TAGCCTAGGGCATGGGCCAGTATACCACGCGAAC,-0.362,-0.149,-0.378,-0.666,-1.19,-0.188,0.658,0.665,-0.115,0.0783,-0.924,0.59,-0.344,-0.519,-0.284,-0.477,-0.557,0.0195,-0.519,1.33
GGAACGAGGGCATTCGAGTTGATAACATGGCGAT,1.09,1.76,-0.0799,0.415,-0.451,1.56,1.3,0.636,-0.0941,0.231,2.75,2.1,0.243,0.0771,0.605,4.02,1.36,0.915,-0.696,1.68
ATCTCTAGGTAACAAGTTCAGAGAAAGAGAGGAC,0.853,0.957,0.71,0.814,0.838,1.67,1.71,2.04,0.949,1.76,2.92,2.66,0.959,2.27,0.923,1.59,1.6,1.1,1.3,1.53
CCTAGCAGGCCAGTCTGGGTCACTCAAGGCTTGA,0.876,0.686,-0.81,0.487,-1.44,2.13,-0.179,0.439,-1.1,0.0493,1.92,2.62,-1.53,-2.16,-0.0647,0.811,-0.718,1.45,-1.53,1.42
TGTCGGAGGACACGAAAGGTCAGAGCTCGACATC,3.25,3.96,2.69,3.16,0.015,3.69,1.62,2.54,0.799,1.53,-0.0424,1.74,0.729,-0.228,2.53,4.04,0.82,4.12,1.52,4.31
ACTAGCAGGCCAAGTGTCACTCAAGATTAGTCCG,-0.202,-0.345,-0.396,-0.372,-0.742,1.37,1.95,3.56,1.36,2.95,1.36,1.14,-0.753,-0.466,-0.0608,-0.239,-0.525,0.0332,-0.483,0.887
CCAGACAGGTGAGATGGTAACTCAGCCTCGATTA,-0.218,-0.133,0.219,-0.0689,-0.491,0.132,0.33,0.151,-0.316,-0.00959,0.95,0.00345,-0.391,-0.721,0.16,-0.343,0.189,-0.347,0.738,0.229

# From the supplement of paper PMC6555819
